Source: PubChem BioAssay (NCI)
The panel holds about 79,000 compounds, 15% with a hit somewhere; the sample as a whole holds those more often. Calls of active or inactive are those of the source. Cut-off read from the data, not from the text of the source: active = growth inhibition above about 70%; inactive = the rest.

Tests used:
[1] = NCI Yeast Anticancer Drug Screen. Data for the rad52 strain (AID 147);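 note: 0% = growth of vehicle-treated control cultures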; conditions: S. cerevisiae rad52 mutant growth inhibition, active compounds read high
In short: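 Measured: yeast growth inhibition. System: strain with a defined DNA damage repair alteration. Reference: vehicle-treated control cultures.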

[2] = NCI Yeast Anticancer Drug Screen. Data for the wt1 strain (AID 149);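 note: 0% = growth of vehicle-treated wt1 cultures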; conditions: S. cerevisiae wt1 strain (SPY 50644) growth inhibition, active compounds read high
In short: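 Using yeast strain wt1, compound-induced growth inhibition was determined against vehicle-treated cultures.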

[3] = NCI Yeast Anticancer Drug Screen. Data for the rad50EPP+ strain (AID 151);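 note: 0% = growth of vehicle-treated control cultures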; conditions: S. cerevisiae rad50 mutant strain, active compounds read high
In short: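 One strain with a rad50 alteration (rad50EPP+) was compound-treated, its growth then compared to that of vehicle controls.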

[4] = NCI Yeast Anticancer Drug Screen. Data for the mgt1 strain (AID 153); conditions: S. cerevisiae mgt1 mutant growth inhibition, active compounds read high
In short: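 After exposure of the mgt1 yeast mutant to compound, growth was measured and reported as inhibition compared with vehicle controls.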

[5] = NCI Yeast Anticancer Drug Screen. Data for the rad50 strain (AID 155);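 note: 0% = growth of vehicle-only cultures of the same strain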; conditions: S. cerevisiae rad50 strain growth inhibition, active compounds read high
In short: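 Relative growth inhibition (compound vs vehicle) was measured in yeast with a defined repair-gene alteration.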

[6] = NCI Yeast Anticancer Drug Screen. Data for the mec2-1 strain (AID 157); conditions: S. cerevisiae mec2-1 strain, active compounds read high
In short: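 Test agents were screened against the mec2-1 yeast strain, with defined DNA repair or cell cycle alteration. Growth was scored as inhibition against vehicle-only controls.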

[7] = NCI Yeast Anticancer Drug Screen. Data for the rad14 strain (AID 159);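 note: 0% = growth of vehicle-treated control cultures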; conditions: S. cerevisiae rad14 strain growth inhibition, active compounds read high
In short: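 Screen for anticancer potential: a yeast strain altered in DNA damage repair is grown with compound, and reduced growth is quantified against vehicle controls.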

[8] = NCI Yeast Anticancer Drug Screen. Data for the sgs1 mgt1 strain (AID 161);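 note: 0% = growth of cultures given vehicle only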; conditions: S. cerevisiae sgs1 mgt1 strain, active compounds read high
In short: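 Read-out: growth inhibition vs vehicle controls. Cells: mutant yeast strain deficient in DNA damage repair.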

[9] = NCI Yeast Anticancer Drug Screen. Data for the CLN2oe strain (AID 163);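 note: 0% = growth of vehicle-only control cultures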; conditions: S. cerevisiae CLN2oe strain, active compounds read high
In short: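 Here, growth inhibition in a cell-cycle-altered yeast strain after compound exposure was quantified against vehicle control growth.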

[10] = NCI Yeast Anticancer Drug Screen. Data for the cln2 rad14 strain (AID 165);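 note: 0% = growth equal to vehicle treated cultures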; conditions: S. cerevisiae cln2 rad14 strain, active compounds read high
In short: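 Growth of compound-exposed yeast (cln2 rad14 genotype) measured and expressed as inhibition relative to vehicle.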

[11] = NCI Yeast Anticancer Drug Screen. Data for the bub3 strain (AID 167); conditions: S. cerevisiae bub3 mutant strain, active compounds read high
In short: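 Screening used yeast with an engineered genetic alteration affecting cell cycle control. Compound-exposed cultures were compared with vehicle cultures, and reduced growth was taken as inhibition.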

[12] = NCI Yeast Anticancer Drug Screen. Data for the wt2 strain (AID 169);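 note: 0% = growth of vehicle-treated yeast cultures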; conditions: S. cerevisiae wt2 strain growth inhibition, active compounds read high
In short: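 Genetically defined yeast strains from a DNA-repair/cell-cycle panel were used. Compound-exposed yeast growth was measured, and the inhibition was calculated relative to vehicle treatment.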

[13] = NCI Yeast Anticancer Drug Screen. Data for the sgs1 strain (AID 173);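 note: 0% = growth of vehicle-only control cultures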; conditions: S. cerevisiae sgs1 mutant, active compounds read high
In short: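 Relative growth inhibition, referenced to vehicle, was determined in a yeast strain with a defined alteration affecting DNA damage repair or cell cycle control after compound exposure.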

[14] = NCI Yeast Anticancer Drug Screen. Data for the mlh1 rad18 strain (AID 175); conditions: S. cerevisiae mlh1 rad18 strain growth inhibition, active compounds read high
In short: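 In this whole-cell yeast screen, a strain with altered DNA damage repair is challenged with compound, and its growth is measured against matched vehicle-treated controls.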

[15] = NCI Yeast Anticancer Drug Screen. Data for the rad18 strain (AID 177); conditions: S. cerevisiae rad18 mutant growth inhibition, active compounds read high
In short: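 Screen uses a yeast strain with a defined lesion in DNA damage repair; compound effect is read as loss of growth compared to untreated vehicle cultures.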

[16] = at 5.0 µM (retest, dose inferred, filed as 0.5)
[17] = at 50.0 µM (retest, dose inferred, filed as 5.0)

Measured: growth inhibition

CC(=O)[O][Bi]([c]1ccccc1)[c]1ccccc1
active: [1]; at 11.0 µM 72% | [1]; at 33.0 µM 91% | [1]; at 100.0 µM 94% | [2]; at 33.0 µM 90% | [2]; at 100.0 µM 94% | [4]; at 33.0 µM 89% | [4]; at 100.0 µM 95% | [5]; at 11.0 µM 73% | [5]; at 33.0 µM 95% | [5]; [17] 94% | [5]; at 50.0 µM 86% | [5]; at 100.0 µM 95% | [6]; at 33.0 µM 90% | [6]; [17] 95% | [6]; at 50.0 µM 89.5% | [6]; at 100.0 µM 95% | [7]; at 33.0 µM 95% | [7]; at 100.0 µM 96% | [8]; [17] 96% | [8]; at 50.0 µM 86.5% | [9]; at 33.0 µM 80% | [9]; at 100.0 µM 91% | [10]; [17] 95% | [10]; at 50.0 µM 84.7% | [11]; at 33.0 µM 91% | [11]; [17] 96% | [11]; at 50.0 µM 83.2% | [11]; at 100.0 µM 94% | [12]; at 11.0 µM 79% | [12]; at 33.0 µM 96% | [12]; at 100.0 µM 96% | [13]; at 33.0 µM 88% | [13]; at 100.0 µM 95% | [14]; [17] 93% | [14]; at 50.0 µM 91% | [15]; at 11.0 µM 72% | [15]; at 33.0 µM 91% | [15]; at 100.0 µM 94%
inactive: [1]; at 1.2 µM 31% | [1]; at 3.7 µM 41% | [2]; at 1.2 µM 2% | [2]; at 3.7 µM 11% | [2]; at 11.0 µM 23% | [3]; at 1.2 µM 31% | [3]; at 3.7 µM 39% | [3]; at 11.0 µM 18% | [3]; at 33.0 µM 20% | [3]; at 100.0 µM 24% | [4]; at 1.2 µM 28% | [4]; at 3.7 µM 30% | [4]; at 11.0 µM 40% | [5]; at 1.2 µM 36% | [5]; at 3.7 µM 42% | [5]; [16] 27% | [6]; at 1.2 µM 29% | [6]; at 3.7 µM 30% | [6]; [16] 19% | [6]; at 11.0 µM 40% | [7]; at 1.2 µM 39% | [7]; at 3.7 µM 35% | [7]; at 11.0 µM 64% | [8]; [16] 6% | [9]; at 1.2 µM 22% | [9]; at 3.7 µM 16% | [9]; at 11.0 µM 31% | [10]; [16] 7% | [11]; at 1.2 µM 15% | [11]; at 3.7 µM 13% | [11]; [16] 22% | [11]; at 11.0 µM 56% | [12]; at 1.2 µM 4% | [12]; at 3.7 µM 4% | [13]; at 1.2 µM 28% | [13]; at 3.7 µM 30% | [13]; at 11.0 µM 46% | [14]; [16] 42% | [15]; at 1.2 µM 15% | [15]; at 3.7 µM 30%

CN(C)C[C@H]1CC[C@@H](CN(C)C)C1=O
active: [3]; at 100.0 µM 84% | [5]; at 100.0 µM 78% | [6]; [17] 83% | [12]; at 100.0 µM 99% | [13]; at 100.0 µM 81% | [14]; at 50.0 µM 75%
inactive: [1]; at 1.2 µM 17% | [1]; at 3.7 µM 24% | [1]; at 11.0 µM 27% | [1]; at 33.0 µM 39% | [1]; at 100.0 µM 66% | [2]; at 1.2 µM 24% | [2]; at 3.7 µM 25% | [2]; at 11.0 µM 25% | [2]; at 33.0 µM 14% | [2]; at 100.0 µM 47% | [3]; at 1.2 µM 16% | [3]; at 3.7 µM 12% | [3]; at 11.0 µM 27% | [3]; at 33.0 µM 50% | [4]; at 1.2 µM 16% | [4]; at 3.7 µM 20% | [4]; at 11.0 µM 25% | [4]; at 33.0 µM 30% | [4]; at 100.0 µM 43% | [5]; at 1.2 µM 11% | [5]; at 3.7 µM 31% | [5]; [16] 5% | [5]; at 11.0 µM 22% | [5]; at 33.0 µM 37% | [5]; [17] 36% | [5]; at 50.0 µM 70% | [6]; at 1.2 µM 13% | [6]; at 3.7 µM 20% | [6]; [16] 9% | [6]; at 11.0 µM 16% | [6]; at 33.0 µM 28% | [6]; at 50.0 µM 57.3% | [6]; at 100.0 µM 49% | [7]; at 1.2 µM 16% | [7]; at 3.7 µM 20% | [7]; at 11.0 µM 21% | [7]; at 33.0 µM 30% | [7]; at 100.0 µM 52% | [8]; [16] 1% | [8]; [17] 18% | [8]; at 50.0 µM 38.4% | [9]; at 1.2 µM -4% | [9]; at 3.7 µM 0% | [9]; at 11.0 µM 9% | [9]; at 33.0 µM 29% | [9]; at 100.0 µM 64% | [10]; [16] 20% | [10]; [17] 14% | [10]; at 50.0 µM 23.9% | [11]; at 1.2 µM 17% | [11]; at 3.7 µM 12% | [11]; [16] 9% | [11]; at 11.0 µM 19% | [11]; at 33.0 µM 29% | [11]; [17] 47% | [11]; at 50.0 µM 34.5% | [11]; at 100.0 µM 63% | [12]; at 1.2 µM -46% | [12]; at 3.7 µM -45% | [12]; at 11.0 µM -40% | [12]; at 33.0 µM 7% | [13]; at 1.2 µM 15% | [13]; at 3.7 µM 26% | [13]; at 11.0 µM 30% | [13]; at 33.0 µM 44% | [14]; [16] 7% | [14]; [17] 54%

CCCCCCc1cc(C(=O)OC/C(C)=N/NC(N)=O)c2ccccc2n1
active: [11]; [17] 77%
inactive: [1]; at 1.2 µM -1% | [1]; at 3.7 µM -1% | [1]; at 11.0 µM 1% | [1]; at 33.0 µM -1% | [1]; at 100.0 µM -3% | [2]; at 1.2 µM -2% | [2]; at 3.7 µM 1% | [2]; at 11.0 µM -4% | [2]; at 33.0 µM -5% | [2]; at 100.0 µM -5% | [3]; at 1.2 µM -1% | [3]; at 3.7 µM -3% | [3]; at 11.0 µM -4% | [3]; at 33.0 µM 2% | [3]; at 100.0 µM 3% | [4]; at 1.2 µM -3% | [4]; at 3.7 µM -3% | [4]; at 11.0 µM -2% | [4]; at 33.0 µM -5% | [4]; at 100.0 µM -5% | [5]; at 1.2 µM -3% | [5]; at 3.7 µM -3% | [5]; [16] -3% | [5]; at 11.0 µM 0% | [5]; at 33.0 µM -4% | [5]; [17] 32% | [5]; at 50.0 µM 26.6% | [5]; at 100.0 µM -4% | [6]; at 1.2 µM -4% | [6]; at 3.7 µM -2% | [6]; [16] -6% | [6]; at 11.0 µM -6% | [6]; at 33.0 µM -3% | [6]; [17] 42% | [6]; at 50.0 µM -1.15% | [6]; at 100.0 µM -7% | [7]; at 1.2 µM 0% | [7]; at 3.7 µM 3% | [7]; at 11.0 µM 3% | [7]; at 33.0 µM 0% | [7]; at 100.0 µM -4% | [8]; [16] -4% | [8]; [17] 47% | [8]; at 50.0 µM 31% | [9]; at 1.2 µM -3% | [9]; at 3.7 µM -11% | [9]; at 11.0 µM -5% | [9]; at 33.0 µM -13% | [9]; at 100.0 µM -10% | [10]; [16] -1% | [10]; [17] 21% | [10]; at 50.0 µM -12.3% | [11]; at 1.2 µM 0% | [11]; at 3.7 µM -4% | [11]; [16] -2% | [11]; at 11.0 µM -2% | [11]; at 33.0 µM 3% | [11]; at 50.0 µM 68.5% | [11]; at 100.0 µM 5% | [12]; at 1.2 µM 0% | [12]; at 3.7 µM -1% | [12]; at 11.0 µM 0% | [12]; at 33.0 µM -2% | [12]; at 100.0 µM -4% | [13]; at 1.2 µM -4% | [13]; at 3.7 µM -4% | [13]; at 11.0 µM -6% | [13]; at 33.0 µM -5% | [13]; at 100.0 µM -4% | [14]; [16] -4% | [14]; [17] 50% | [14]; at 50.0 µM 61.4% | [15]; at 1.2 µM -1% | [15]; at 3.7 µM -2% | [15]; at 11.0 µM -4% | [15]; at 33.0 µM -7% | [15]; at 100.0 µM -7%
